In the library only some 8% were active in any assay of this set; here they are far more common.
LASV entry inh: Lassa virus entry inhibition; Lassa virus pseudotype entry inhibition, cell reporter; Potency, µM (series often up to 37.9 µM), inactives show at the top dose activity change, negative = inhibition, usual class: inhibitors; hit rate 1.2% among 300,000; AID 540256; calls by dose curve; tested in HEK293 cells; also: potency is read from the fitted curve at half-maximal effect; % is scaled to controls: 0 for no effect and ±100 for the full control effect; nearly all actives have a fitted effect of over 50% in size
SARS PLP yeast: inhibitors of SARS-CoV papain-like protease in yeast; S. cerevisiae expressing SARS-CoV PLpro, growth rescue; Potency, µM (top dose mostly 32.9 µM), for inactives: at the top dose activity, positive = growth rescue, actives largely listed as activators; hit rate 0.19% among 330,000; calls by dose curve; also: potency is read from the fitted curve at half-maximal effect; 0% is about no effect; nearly all actives have a fitted effect of over 55% in size
HCV inhibitor: blocks hepatitis C virus. Huh7.5.1 HCVcc-Cre infection, luciferase reporter, 44 h. hit rate 3.4% among 340,000. AID 651820. Potency, µM (series often up to 41.8 µM), for the others: at the top dose activity change, negative = inhibition, most hits filed as inhibitors; active = well fitted inhibition curve with a large enough effect; inconclusive = small, poorly fitted or top-dose-only effect, or another doubt; inactive = no such curve, though single readings can be large or run the other way; also: potency is read from the fitted curve at half-maximal effect; % is scaled to controls: 0 for no effect and ±100 for the full control effect
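Luciferase read-out (15 sec integration) after a 15 min room-temperature substrate step quantifies HCVcc-Cre infection. Cells, 1,000 per well, had compound added 4 h post-plating, then virus at ~0.5 moi, and were cultured 44 h.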
MARV entry inh: Marburg virus entry inhibition; Marburg virus pseudotyped entry inhibition, cell reporter; Potency, µM (titrated, usually from 37.8 µM), without a hit: at the highest dose activity change, negative = inhibition, hits mostly inhibitors; hit rate 1.8% among 300,000; calls by dose curve; tested in HEK293 cells; also: potency is read from the fitted curve at half-maximal effect; % is scaled to controls: 0 for no effect and ±100 for the full control effect
HCMV inh: inhibitors of human cytomegalovirus; HFF cells, HCMV-luciferase reporter, 72 h; stronger effect = lower value; activity change, negative = inhibition, % at 57.5 µM; hit rate 4.5% among 410,000; in the data active = activity change below about -60%; inconclusive = no clear call, values can overlap the other calls; inactive = above about -39%; also: % is scaled to controls: 0 for no effect and ±100 for the full control effect
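Luciferase read-out from HCMV-luciferase-infected HFFs (MOI 1 PFU/cell) 72 h post infection at 37C; compounds added after 16 h cell attachment; activity normalized between buffer-only basal and Salinomycin (10uM) inhibitor controls.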
FMDV inh: foot and mouth disease virus antiviral activity; Potency, µM (doses to about 57.9 µM), for the others: at the highest dose activity change, negative = inhibition, actives largely listed as inhibitors; hit rate 1.2% among 410,000; AID 1159524; FMDV antiviral cell-based qHTS; calls by dose curve; tested in HEK293T cells; also: read-out not given here; potency is read from the fitted curve at half-maximal effect; % is scaled to controls: 0 for no effect and ±100 for the full control effect; nearly all actives have a fitted effect of over 45% in size
Starred values were filed as active, the others as inactive; u = inconclusive; x = not tested or not shown; ! = not active in a repeat; [ ] = another dose, or the depositor's remark.

SMILES	LASV entry inh	SARS PLP yeast	HCV inhibitor	MARV entry inh	HCMV inh	FMDV inh
CC1(C)CC(=O)C2=C(C1)NC1=C(C(=O)c3ccccc31)C2c1cccnc1 (centres undefined)	x	0%	-16%	x	u	-18%
O=C(CO/N=C/c1ccccc1)N1c2ccccc2Oc2ccccc21	5%	2%	-14%	u	-99*	-17%
COc1ccc(-c2cc(OC)c3ccccc3n2)cc1	14%	-10%	u	-16%	32	24%
COc1cc(-c2cc(C(=O)Nc3ccc(S(=O)(=O)NCc4ccco4)cc3)c3ccccc3n2)cc(OC)c1OC	u	2%	0.28µM*	u	-63*	u
CC(=O)NC(c1ccco1)c1cc(Cl)c2ccc(N3CCCCC3)nc2c1O (centres undefined)	x	-6%	x	x	x	x
COc1cccc(NC(=O)COC(=O)c2ccccc2C(=O)N2CCN(c3ccccc3)CC2)c1	u	4%	u	u	u	18µM*
COc1ccccc1N1CCN(C(=O)c2ccc(CSc3ccccc3)cc2)CC1	u	9%	-15%	u	-92*	u
CCN(c1ccc(Cl)cc1)S(=O)(=O)c1nnc(NC(=O)C2CCCCC2)s1	4%[46.1 µM]	x	x	x	-64*	-18%
O=C(c1ccc2c(Cl)c3c(nc2c1)CCCC3)N1CCC(N2CCCCC2)CC1	u	-15%	u	4.6µM*	-60*	0%
O=S(=O)(Nc1ccc(Cl)cc1)c1cccc(S(=O)(=O)c2ccc(Cl)c(Cl)c2)c1	-3%[46.1 µM]	x	x	14%[46.1 µM]	10	-14%
Cn1nnnc1SCc1nc2scc(-c3ccccc3)c2c(=O)[nH]1	x	-2%	-30%	x	12	u
Cc1cc(C)n(S(=O)(=O)c2ccccc2[N+](=O)[O-])n1	1%[46.1 µM]	-2%	4%	0%[46.1 µM]	-60*	-21%
CN(C)S(=O)(=O)c1cccc(C(=O)OCC(=O)Nc2sccc2C(N)=O)c1	-6%	5%	u	u	35	14µM*
Cc1cc(=O)n2c(n1)NC(Nc1cccc(C)c1C)=NC2c1ccccc1 (centres undefined)	x	0%	11%	x	u	-13%
Cn1c(=O)c2[nH]c(COc3ccc(C(C)(C)C)cc3)nc2n(C)c1=O	x	1%	11µM*	x	x	20µM*
CN(Cc1ccc(-n2cccn2)cc1)C(=O)c1cnn2c1NC(c1ccco1)CC2C(F)(F)F (centres undefined)	u	1%	11µM*	u	28	25µM*
Cc1ccc(S(=O)(=O)N[C@@H](CCCCN)C(=O)CCl)cc1	-34%	x	u	13µM*!	18	-21%
CCOC(=O)CNC(=O)c1ccc(OCC(F)(F)F)cc1	x	-1%	5%	x	70	48%
COc1ccc(C)cc1S(=O)(=O)Nc1cccc(-c2ccc(N3CCC(C)CC3)nn2)c1	29%[46.1 µM]	x	x	x	29	20%
C=C1N(S(=O)(=O)C(F)(F)F)CCC12CN(S(=O)(=O)c1ccc(C)cc1)c1ccccc12 (centres undefined)	x	x	x	x	-70*	x
Cc1c(C(=O)O)sc2ncnc(N3CCCCC3C)c12 (centres undefined)	u	1%	15%	-4%[46.1 µM]	-3	-7%
Cc1cccc(Cc2ccc3ncc(-c4cccc(C(N)=O)c4)n3n2)c1	x	x	x	x	-72*	x
CCN(CC)C1=CC(=[N+]2CCCC2)CC(C)(C)C1	u	u	u	1.3µM*	-95*	u
CCN(CC)CCCN1C(=O)C(O)=C(C(=O)c2ccc(C)o2)[C@@H]1c1ccc(C)o1	x	x	x	8%	x	x
CCOc1ccc(NS(=O)(=O)c2ccc3c4c(cccc24)C(=O)N3)cc1	u	x	x	u	-39	6%
Cc1ccc(N2CC(C(=O)NC3CCCCCC3)CC2=O)cc1 (centres undefined)	x	x	x	x	-64*	-18%
